# Source: PubChem BioAssay (NCI)
# Compounds without any hit were thinned out: in the full panel of roughly 83,000, 20% have a hit.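 Growth was measured after 48 h exposure to one concentration of compound in 96-well plates. Values under 10 count as active.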 Unmarked numbers belong to inactive results. Active and inactive are the calls of the source.
# Test system: OVCAR-4 ovarian
# Test: NCI-60 one-dose screen, 48 h (100 = growth as untreated, 0 = no growth, -100 = all killed)
# Conditions: 10 µM unless noted
row,SMILES,growth
1,C=CN(C(=O)N1CCN(c2cc3c(cc2F)c(=O)c(C(=O)O)cn3C2CC2)CC1)c1nc(-c2ccccc2)cs1,93.1%
2,CNCCCNc1nc2ccccc2c2c(=O)c3cc(Cl)ccc3sc12,63.6%
3,CCOC(=O)C1=C(CCl)N(C)C(=O)NC1c1ccc2c(c1)OCO2 (stereo not given),55.9%
4,COc1ccc(C2[C@@H](Cl)C(=O)N2c2cc(OC)c(OC)c(OC)c2)cc1Cl (stereo not given in full),56%
5,Cn1cc(-c2nonc2-c2c[nH]c3ccccc23)c2cc(Br)ccc21,49.6%
6,COc1cc2c3c(c4c5ccccc5[nH]c4c2c(OC)c1OC)C(=O)N(CCN1CCCCC1)C3=O,15.7%
7,COC(=O)/C(CCC=C(C)C)=C1\[C@@H](OC(C)=O)C[C@@]2(C)[C@H]1C/C(=N/O)[C@H]1[C@@]3(C)CC/C(=N\O)[C@@H](C)[C@@H]3CC[C@@]12C,97.3%
8,Cc1[nH]n(-c2cccc(Cl)c2)c(=O)c1/C=C1\C=c2ccccc2=CC1=O,-62.5% (active)
9,CCN(CC)CCn1c2ccc(OC)cc2c2sc3cc(O)ccc3c(=O)c21,50.7%
10,C=C1C(=O)O[C@H]2[C@H]1CC/C(COC(=O)NCc1ccc(Cn3c(=O)sn(-c4ccc(I)cc4)c3=O)cc1)=C\CC[C@@]1(C)O[C@@H]21,58.9%
11,CS(=O)(=O)Nc1cc(-c2ccc3ncnc(Nc4ccc5c(cnn5Cc5ccncc5)c4)c3c2)cnc1Cl,84.8%
12,COc1ccc2cc(C(=O)N3CCC([C@@H](C)C(=O)NCc4ccc5c(c4)OCO5)CC3)[nH]c2c1,53.3% [50 µM]
13,Nc1ncccc1O,98.4%
14,CC1(C)CC[C@]2(CO)CC[C@]3(C)[C@](O)([C@H](O)C[C@@H]4[C@@]5(C)CCCNC(C)(C)[C@@H]5CC[C@]43C)[C@@H]2C1,96.2%
15,CN(C)CCC(=O)C1CC1,108%
16,CCCc1cc(=O)oc2c(C(=O)CC(C)C)c(O)c(CC=C(C)C)c(O)c12,30.5%
17,CSc1ccc2c3c(n(CCCn4ccnc4)c(=O)c2c1)-c1ccccc1C3=O,71.8%
18,O=c1oc2ccccc2cc1-c1nn(-c2ccccc2)cc1-c1nn[nH]n1,97.9%

row,SMILES,growth
1,COc1ccc(-c2cc(C(=O)N3N=C(c4ccc(N)cc4)CC3c3ccc(Cl)cc3)c3ccccc3n2)cc1 (stereo not given),59.6%
2,COc1cc(/C=C/c2cn[nH]c2-c2ccc(C)cc2)cc(OC)c1OC,78.5%
3,COc1ccc(Nc2ncc(I)c(NCCCNC(=O)C3CCC3)n2)cc1,42.2%
4,CN1CCOCCN(C)Cc2ccc3ccc(cc3c2)CN(C)CCOCCN(C)Cc2ccc3ccc(cc3c2)C1,78.4%
5,S=c1ccnc[nH]1,117%
6,c1ccc2cc(Cn3cc(CSc4nc5ccccc5s4)nn3)ccc2c1,98.1%
7,O=C(O)c1cn(C2CC2)c2cc(N3CCN(C(=O)N4CCOCC4)CC3)c(F)cc2c1=O,106%
8,O=C(NCCN1CCOCC1)OCc1ccc2c(Cl)cc(Cl)c(O)c2n1,49.4%
9,O=C(/C=C/c1ccccc1)c1ccc(-n2cc(CN3CCN(c4cc5c(cc4F)c(=O)c(C(=O)O)cn5C4CC4)CC3)nn2)cc1,89.7%
10,Cc1cc(NCCCNc2ccnc3cc(Cl)ccc23)nc(Nc2ccc(C(=O)N3CCCCC3)cc2)n1,39.5%
11,CC/C(=C(/c1ccc(O)cc1)c1ccc(OCCN2CCCCC2)cc1)c1ccc(OC)cc1,90.4%
12,O=C(Nc1cccnc1Nc1ccccc1)c1cn(Cc2cccc(Oc3ccccc3)c2)nn1,86.9%
13,Clc1cccc(C2Cc3cnccc3-c3[nH]c4ccncc4c32)c1 (stereo not given),36.2%
14,C=C1C(=O)O[C@H]2[C@H]1CC/C(COC(=O)NCc1ccc(Cn3c(=O)sn(-c4ccccc4)c3=O)cc1)=C\CC[C@@]1(C)O[C@@H]21,34.8%
15,O=C(NCCCCCCNC(=O)OCc1ccc2c(Cl)cc(Cl)c(O)c2n1)OCc1ccc2c(Cl)cc(Cl)c(O)c2n1,-56.9% (active)
16,C/C(Cc1ccc(Cl)cc1)=C(\c1ccc(OCCN2CCCCCC2)cc1)c1ccc(OC(=O)c2ccccc2)cc1,36.6%
17,CC(O)CNC(Cc1ccccc1)c1ccc2c(c1)OCO2 (stereo not given),102%
